# Values joined by “and” are separate entries in the source; they are usually repeats but may differ in a detail not shown here. Identical values can stand only once. Results filed as inconclusive are left out. Entries that show only a call come without a potency. Active and inactive are the calls of the source. Unless noted, calls come from the whole dose curve; as a rule, active = well fitted curve in the direction sought with a large enough effect; inconclusive = small, poorly fitted or top-dose-only effect, or another doubt; inactive = no such curve, though single readings can be large; an effect the other way counts as inactive or inconclusive.
# Columns and labels:
# [1] = target: Mitogen-activated protein kinase 10 (Mus musculus) (UniProt Q61831); experiment: JNK3 AlphaScreen Assay (AID 530; active = well fitted curve in either direction with a large enough effect, not every such curve was filed as active;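 note: kinase came from lysate of stimulated human HepG2 cells; signal reports phosphorylation of biotinylated GST-cJun 1-79 at Ser73 with 10 µM ATP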)
# Method in brief: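 Activity was read by AlphaScreen after JNK3-containing HepG2 lysate (cytokine pre-activated) phosphorylated biotinylated GST-cJun with 10 uM ATP at room temperature. Phospho-Ser73 cJun antibody with Protein-A acceptor beads provided detection.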
# [2] = Cell Viability - N2a (AID 540); conditions: N2a mouse neuroblastoma cell viability; activity change, negative = cytotoxicity: at 92.2 µM (top of the series); note: nearly all actives have a fitted effect of over 45% in size
# Method in brief: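 CellTiter-Glo ATP luminescence, read 20 min after reagent at room temperature, reported viability following 40 h compound treatment at 37 °C. N2a mouse neuroblastoma cells seeded 1500/well; Hill equation gave AC50.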
# [3] = Cell Viability - H-4-II-E (AID 543);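 note: cells exposed to compound for 40 hours; nearly all actives have a fitted effect of over 35% in size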
# Method in brief: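 CellTiter-Glo luminescence (intracellular ATP) measured after 40 h compound exposure at 37 °C in H-4-II-E rat hepatoma cells seeded at 1500/well. Values are AC50s fitted with the standard Hill equation.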
# [4] = Cell Viability - LYMP2-001 (AID 921); note: nearly all actives have a fitted effect of over 70% in size
# Method in brief: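 qHTS, 1536-well; lymphoblastoid cells, 24 hr compound, 37 C; ATP by CellTiter-Glo, 30 min RT; luminescence; Hill-fit AC50.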
# [5] = Cell Viability - LYMP2-011 (AID 969); note: nearly all actives have a fitted effect of over 60% in size
# Method in brief: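 Cytotoxicity qHTS with ATP content as read-out: lymphoblastoid cells (2500/well) exposed to compound for 24 h at 37 C, then luciferase luminescence measured. Concentration-response data fitted with the standard Hill equation to give AC50.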
# [6] = Cell Viability - LYMP2-007 (AID 979);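 note: cells exposed to compound for 24 h before reading; nearly all actives have a fitted effect of over 60% in size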
# Method in brief: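 AC50 values come from Hill-equation fits of luminescent intracellular ATP (CellTiter-Glo, 30 min, room temperature) following 24 h compound exposure at 37 C. Cells: LYMP2-007 lymphoblastoid line, 2500 per well, in complete culture medium.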
# [7] = qHTS assay for small molecule antagonists of peroxisome proliferator-activated receptor delta signaling (AID 588535); conditions: HEK293T PPARd-UAS-bla, beta-lactamase FRET ratio, 18 h; 460 nm channel;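 note: cells co-treated with a PPAR-delta agonist as stimulator during compound exposure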
# Method in brief: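 Fluorescence from CCF4-loaded GeneBLAzer PPAR-delta-UAS-bla HEK293T cells (2 hrs RT loading) quantified reporter inhibition after an 18 hr, 37 C compound exposure across a titration.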
# [8] = target: Vitamin D3 receptor (Homo sapiens) (UniProt P11473); experiment: qHTS assay for small molecule agonists of vitamin D receptor signaling (AID 588543; calls by dose curve)
# Method in brief: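 qHTS in agonist mode: compound titrations stimulate a VDR-driven β-lactamase reporter in HEK293T cells over 16 h at 37 °C. Response normalized to 50 nM 1α,25-dihydroxyvitamin D3 = 100%, DMSO = 0%; Hill fitting gives EC50 and maximal response.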
# [9] = target: Retinoic acid receptor RXR-alpha (Homo sapiens) (UniProt P19793); experiment: qHTS assay for small molecule agonists of retinoid X receptor alpha signaling (AID 588544; calls by dose curve)
# [10] = target: Tumor necrosis factor (Homo sapiens) (UniProt P01375); experiment: qHTS assay to identify small molecules that stimulate Tumor Necrosis Factor-alpha (TNF-alpha) secretion (AID 651757; active = well fitted curve in the direction sought with a large enough effect in the signal ratio; the % refers to the signal ratio)
# Method in brief: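 Secreted TNF-alpha quantified by TR-FRET sandwich of two labeled anti-TNF-alpha antibodies, incubated 3 hr at room temperature. Preceded by 17 hr, 37 C compound treatment of THP-1 cells at 3000 cells/well.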
# [11] = Cell Viability - LYMP2-004 (AID 966); note: nearly all actives have a fitted effect of over 65% in size
# Method in brief: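 AC50 values come from Hill modelling of concentration-dependent loss of intracellular ATP, measured by CellTiter-Glo luminescence. Human LYMP2-004 lymphoblastoid cells (2500/well) were exposed to compound for 24 h at 37 C.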
# [12] = Cell Viability - LYMP2-008 (AID 980); note: nearly all actives have a fitted effect of over 60% in size
# Method in brief: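 Cytotoxicity determined from ATP-dependent luciferase luminescence (CellTiter-Glo) following 24 h compound exposure of human lymphoblastoid LYMP2-008 cells at 37 C. Concentration-response data fitted to the Hill equation to give AC50.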
# [13] = qHTS assay to identify small molecules that stimulate interleukin-8 (IL-8) secretion (AID 651758; active = well fitted activation curve with a large enough effect in the signal ratio; the % refers to the signal ratio)
# Method in brief: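 Compounds are added to THP-1 cells (2000 per well) and left 16 hrs at 37 C. A labeled anti-IL-8 antibody pair is then added, and IL-8 secretion is measured by time-resolved FRET after 1-3 hrs at room temperature.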
# [14] = target: Bile acid receptor (Homo sapiens) (UniProt Q96RI1); experiment: qHTS assay for small molecule antagonists of farnesoid X receptor signaling (AID 588526; calls by dose curve)
# Method in brief: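 Antagonist mode: titrated compounds tested against chenodeoxycholic acid stimulation (normalized to 50 uM CDCA and DMSO) in GeneBLAzer HEK293T cells for 16 h. Beta-lactamase read by CCF4 fluorescence; IC50 from Hill fits.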
# [15] = target: Peroxisome proliferator-activated receptor gamma (Homo sapiens) (UniProt P37231); experiment: qHTS assay for small molecule agonists of peroxisome proliferator-activated receptor gamma signaling (AID 588536; active = well fitted curve in the direction sought with a large enough effect in the signal ratio, with a control signal flat, not every such curve was filed as active; the % refers to the signal ratio)
# Method in brief: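 Cells were plated and held 6–6.5 h at 37 C, then compounds were added as a titration series. After a further 16 h, CCF4 dye was loaded for 2 h at room temperature and emission at 460/530 nm recorded.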
# [16] = Cell Viability - SH-SY5Y (AID 544); conditions: SH-SY5Y neuroblastoma cell viability; viability change, negative = cytotoxic: at 92.2 µM (top of the series);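 note: cells exposed to compound for 40 hours; nearly all actives have a fitted effect of over 55% in size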
# Method in brief: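 Cytotoxicity measured via ATP-dependent luciferase luminescence (CellTiter-Glo) following 40 h, 37 °C exposure of 1500 SH-SY5Y cells per well. Concentration-response data were fitted with the standard Hill equation to give AC50.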
# [17] = target: Peroxisome proliferator-activated receptor gamma (Homo sapiens) (UniProt P37231); experiment: qHTS assay for small molecule antagonists of peroxisome proliferator-activated receptor gamma signaling (AID 588537; active = well fitted inhibition curve with a large enough effect in the signal ratio, with a control signal flat, not every such curve was filed as active; the % refers to the signal ratio;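 note: reporter cells co-stimulated with 50 nM rosiglitazone agonist during compound treatment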)
# Method in brief: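 Fluorescence at 460 and 530 nm (405 nm excitation) reported beta-lactamase cleavage of CCF4 after 2 h room-temperature loading. HEK293 reporter cells in 1% charcoal/dextran-treated FBS had received compound and rosiglitazone for 16 h.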
# [18] = qHTS assay for small molecule activators of the p53 signaling pathway (AID 651743; active = well fitted activation curve with a large enough effect in the signal ratio, not every such curve was filed as active; the % refers to the signal ratio); conditions: HCT-116 p53RE-bla, beta-lactamase FRET ratio, 16 h; activation: stronger effect = higher value
# Method in brief: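 Following 16 hours of compound exposure at 37 C, HCT-116 cells bearing the p53RE-bla reporter were loaded with LiveBLAzer B/G FRET substrate for 2 hours at room temperature and fluorescence intensity was recorded.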
# [19] = qHTS assay for small molecule agonists of the antioxidant response element (ARE) signaling pathway measured by Nrf2-dependant transcriptional activity (AID 720636; active = well fitted curve in the direction sought with a large enough effect in the repeat runs; an effect the other way counts as inactive or inconclusive)
# Method in brief: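 Nrf2-dependent transcription read as ONE-Glo luciferase signal from ARE-luc HepG2 reporter cells after 16 hr compound treatment at 37 C, 5% CO2, in assay medium with 1% dialyzed FBS.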
# Chain of Vitamin D3 receptor (Homo sapiens) (P11473 whole entry, looked up): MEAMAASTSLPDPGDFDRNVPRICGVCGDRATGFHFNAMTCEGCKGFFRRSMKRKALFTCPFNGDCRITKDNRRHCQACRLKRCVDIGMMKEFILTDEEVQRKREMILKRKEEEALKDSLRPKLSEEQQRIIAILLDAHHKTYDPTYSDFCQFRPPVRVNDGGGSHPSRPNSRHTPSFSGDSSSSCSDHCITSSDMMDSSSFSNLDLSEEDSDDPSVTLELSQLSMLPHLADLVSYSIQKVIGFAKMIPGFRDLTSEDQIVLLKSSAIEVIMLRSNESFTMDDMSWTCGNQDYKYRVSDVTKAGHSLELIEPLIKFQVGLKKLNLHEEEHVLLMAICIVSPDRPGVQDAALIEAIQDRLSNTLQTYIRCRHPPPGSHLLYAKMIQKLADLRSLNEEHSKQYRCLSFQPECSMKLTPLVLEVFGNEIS
# Chain of Peroxisome proliferator-activated receptor gamma (Homo sapiens) (P37231 whole entry, looked up): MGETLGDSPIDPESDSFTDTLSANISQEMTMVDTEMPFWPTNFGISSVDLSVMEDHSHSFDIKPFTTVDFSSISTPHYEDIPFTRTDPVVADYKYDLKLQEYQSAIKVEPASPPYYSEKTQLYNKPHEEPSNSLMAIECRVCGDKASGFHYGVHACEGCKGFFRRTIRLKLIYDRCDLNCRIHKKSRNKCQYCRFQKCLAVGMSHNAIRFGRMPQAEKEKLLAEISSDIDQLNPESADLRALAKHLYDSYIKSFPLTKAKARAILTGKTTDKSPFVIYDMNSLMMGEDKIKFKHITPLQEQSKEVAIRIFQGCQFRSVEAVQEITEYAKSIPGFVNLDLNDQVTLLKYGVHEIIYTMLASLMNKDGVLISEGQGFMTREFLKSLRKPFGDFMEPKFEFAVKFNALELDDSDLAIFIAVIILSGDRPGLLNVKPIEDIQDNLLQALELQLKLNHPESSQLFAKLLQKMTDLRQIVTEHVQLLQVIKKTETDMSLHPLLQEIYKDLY
# Chain of Tumor necrosis factor (Homo sapiens) (P01375 whole entry, looked up): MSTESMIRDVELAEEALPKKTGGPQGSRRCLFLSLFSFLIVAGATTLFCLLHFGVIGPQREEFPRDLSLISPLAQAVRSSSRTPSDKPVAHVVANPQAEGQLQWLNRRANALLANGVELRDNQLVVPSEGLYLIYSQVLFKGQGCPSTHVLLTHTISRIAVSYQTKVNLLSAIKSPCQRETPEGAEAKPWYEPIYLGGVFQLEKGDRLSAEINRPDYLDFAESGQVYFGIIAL
# Chain of Retinoic acid receptor RXR-alpha (Homo sapiens) (P19793 whole entry, looked up): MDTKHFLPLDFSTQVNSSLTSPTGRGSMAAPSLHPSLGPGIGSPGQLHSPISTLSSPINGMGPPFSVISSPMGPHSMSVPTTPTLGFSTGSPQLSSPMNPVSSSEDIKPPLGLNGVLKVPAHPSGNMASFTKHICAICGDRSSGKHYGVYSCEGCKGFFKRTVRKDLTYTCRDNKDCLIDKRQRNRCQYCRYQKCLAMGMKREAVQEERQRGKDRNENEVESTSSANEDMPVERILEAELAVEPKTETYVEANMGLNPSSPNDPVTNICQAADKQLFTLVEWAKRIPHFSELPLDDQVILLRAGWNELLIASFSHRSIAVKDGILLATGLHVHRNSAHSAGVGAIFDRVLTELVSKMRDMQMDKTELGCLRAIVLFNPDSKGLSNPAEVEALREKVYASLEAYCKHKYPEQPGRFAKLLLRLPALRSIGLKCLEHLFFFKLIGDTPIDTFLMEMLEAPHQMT
# Chain of Bile acid receptor (Homo sapiens) (Q96RI1 whole entry, looked up): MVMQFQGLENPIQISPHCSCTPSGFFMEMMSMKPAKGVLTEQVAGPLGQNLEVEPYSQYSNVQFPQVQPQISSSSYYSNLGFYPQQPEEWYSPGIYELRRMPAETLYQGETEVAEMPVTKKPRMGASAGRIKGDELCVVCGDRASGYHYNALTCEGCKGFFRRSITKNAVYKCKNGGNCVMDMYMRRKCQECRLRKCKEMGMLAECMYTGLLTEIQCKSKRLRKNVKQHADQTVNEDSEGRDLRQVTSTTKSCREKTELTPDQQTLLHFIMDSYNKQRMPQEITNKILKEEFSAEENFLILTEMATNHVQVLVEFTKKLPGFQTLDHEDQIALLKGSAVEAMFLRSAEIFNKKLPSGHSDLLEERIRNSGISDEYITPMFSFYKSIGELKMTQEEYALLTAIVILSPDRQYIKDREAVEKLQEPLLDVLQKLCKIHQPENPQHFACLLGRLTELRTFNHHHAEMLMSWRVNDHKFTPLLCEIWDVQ
structure (smiles),measurement,setting,value
COc1ccc(C)cc1N,Potency,[1],inactive
same,"activity change, negative = cytotoxicity",[2],-14.1% (inactive)
same,Potency,[3],inactive
same,Potency,[4],inactive
same,Potency,[5],inactive
same,Potency,[6],inactive
same,max response,[7],4.23%
same,Potency,[8],inactive
same,Potency,[9],inactive
same,Potency,[10],inactive
c1cc2c3c(c1)ccc1cccc(c13)C2,"activity change, negative = cytotoxicity",[2],0.332% (inactive)
same,Potency,[3],inactive
same,Potency,[11],inactive
same,Potency,[5],inactive
same,Potency,[12],inactive
same,max response,[7],4.88%
same,Potency,[8],inactive
same,Potency,[9],inactive
same,Potency,[10],inactive
same,Potency,[13],inactive
Cc1ccccc1OCC1CO1 (configuration not stated),Potency,[1],inactive
same,"activity change, negative = cytotoxicity",[2],-6.29% (inactive)
same,Potency,[3],inactive
same,Potency,[5],inactive
same,Potency,[12],inactive
same,Potency,[14],inactive
same,outcome,[15],inactive
same,Potency,[8],inactive
same,Potency,[13],inactive
CCC(Cl)CC(Cl)C(Cl)C(Cl)C(Cl)C(C)Cl (configuration not stated),Potency,[3],inactive
same,Potency,[16],inactive
same,Potency,[4],inactive
same,Potency,[11],inactive
same,Potency,[12],inactive
same,max response,[7],-12%
same,Potency,[10],inactive
same,Potency,[13],inactive
C=CC(C)(O)CCCC(C)CCCC(C)CCCC(C)C (configuration not stated),Potency,[1],inactive
same,"activity change, negative = cytotoxicity",[2],-17.1% (inactive)
same,Potency,[3],inactive
same,Potency,[5],inactive
same,Potency,[6],inactive
same,max response,[7],4.15%
same,Potency,[17],inactive
same,Potency,[9],inactive
same,Potency,[10],inactive
CC(C)COC(=O)COc1cc(Cl)c(Cl)cc1Cl,Potency,[3],inactive
same,Potency,[16],inactive
same,Potency,[4],inactive
same,Potency,[5],inactive
same,Potency,[12],inactive
same,max response,[7],16.7%
same,Potency,[17],inactive
same,activation,[18],-1.51% (inactive)
same,Potency,[13],inactive
same,Potency,[19],inactive
COc1ccc([N+](=O)[O-])cc1N,Potency,[1],inactive
same,Potency,[3],inactive
same,Potency,[16],inactive
same,Potency,[4],inactive
same,Potency,[5],inactive
same,Potency,[14],inactive
same,max response,[7],74.5% and 5.37%
same,Potency,[9],inactive
same,Potency,[19],inactive
CCOc1ccc2nc(N)sc2c1,Potency,[1],inactive
same,Potency,[3],inactive
same,Potency,[16],inactive
same,Potency,[11],inactive
same,Potency,[5],inactive
same,Potency,[12],inactive
same,Potency,[9],inactive
O=C(O)c1ccc([N+](=O)[O-])cc1,Potency,[1],inactive
same,"activity change, negative = cytotoxicity",[2],9.32% (inactive)
same,Potency,[5],inactive
same,Potency,[12],inactive
same,Potency,[14],inactive
same,max response,[7],8.52%
same,Potency,[9],inactive
same,Potency,[10],inactive
CCc1ccc(C(c2ccc(CC)cc2)C(Cl)Cl)cc1,Potency,[3],inactive
same,Potency,[16],inactive
same,Potency,[6],inactive
same,Potency,[12],inactive
same,Potency,[8],inactive
O=CC(=O)c1ccccc1,Potency,[1],inactive
same,Potency,[16],inactive
same,Potency,[5],inactive
same,max response,[7],7.18%
same,outcome,[15],inactive
same,Potency,[9],inactive
same,Potency,[13],inactive
CCCCNCC,"activity change, negative = cytotoxicity",[2],-1.46% (inactive)
same,Potency,[16],inactive
same,Potency,[5],inactive
same,Potency,[6],inactive
same,max response,[7],-21.4%
same,outcome,[15],inactive
same,Potency,[9],inactive
same,Potency,[10],inactive
same,Potency,[13],inactive
same,Potency,[19],inactive
O=[N+]([O-])c1cccc(I)c1,"activity change, negative = cytotoxicity",[2],-10.4% (inactive)
same,Potency,[4],inactive
same,Potency,[5],inactive
same,Potency,[12],inactive
same,max response,[7],12.5%
same,Potency,[8],inactive
same,Potency,[9],inactive
same,activation,[18],-3.48% (inactive)
same,Potency,[10],inactive
same,Potency,[19],inactive
